Assay [1] in a line: E. coli DRC41 culture turbidity changes, primary screen, E. coli filamentation inducer project, strain DRC41, OD650, 48 h (AID 1152).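 Also: E. coli MC1000 strain DRC41 lacking acrAB efflux pump and sulA.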 The note with it: E. coli DRC41 (acrAB sulA), higher = more signal, called active from +8 up or from −8 down.
Assay [2] can be described thus: small-molecule binders of probe aLefty1, primary screen, biochemical, small-molecule microarray, 635/667 nm fluorescence (AID 1153).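 Also: score merges spot fluorescence with signal-to-noise ratio from the scanned slide images.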 The note with it: higher = more signal.
Assay [3] in a line: PSAC antagonists in infected red cells, primary screen, cell-based, P. falciparum Indochina, OD700, 1 h (AID 1154). The note with it: P. falciparum Indochina infected RBC osmotic lysis, higher = more signal, called active from +8 up or from −8 down.
Assay [4] in a line: PSAC antagonists in infected red cells, primary screen, cell-based, P. falciparum Indochina, OD700, 2 h (AID 1155).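 Also: lysis reports solute entry through the parasite surface anion channel PSAC; channel blockers reduce lysis of infected cells.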 The note with it: P. falciparum Indochina infected erythrocytes, osmotic lysis OD700; higher = more signal, called active from +8 up or from −8 down.
The nature of assay [5]: osmotic lysis modulators in infected erythrocytes, primary screen, PSAC antagonist project, cell-based, P. falciparum Indochina, OD700, 3 h (AID 1156). The note with it: higher = more signal, called active from +8 up or from −8 down.
The nature of assay [6]: PSAC antagonists in infected red cells, primary screen, cell-based, P. falciparum Indochina, OD700, 18 h (AID 1157). Conditions: P. falciparum Indochina infected erythrocytes, osmotic lysis OD700, 18 h; higher = more signal, called active from +8 up or from −8 down.
A short description of assay [7]: modulators of S6 phosphorylation in cells, primary screen, cell-based, A549, cytoblot, luminescence, serum-stimulated (AID 1158).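 Also: serum-stimulated A549 lung adenocarcinoma cells; signal is phosphorylated S6 detected by cytoblot immunostaining with HRP secondary.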 The note with it: A549 phospho-S6 cytoblot, 5 h, higher = more signal.
The target in assay [8] is NADPH oxidase 2 (Homo sapiens) (UniProt P04839). Description: NOX2-dependent H2O2 signal modulators, primary screen, NOX inhibitor project, cell-based, HEK293-NOX2, PMA-stimulated, Amplex Red fluorescence (AID 1159). Also: test concentration not given here. The note with it: 45 min, higher = more signal, called active from +8 up or from −8 down.
Assay [9] concerns the target NADPH oxidase 4 (Homo sapiens) (UniProt Q9NPH5). Description: NOX4-dependent H2O2 signal modulators, primary screen, NOX inhibitor project, cell-based, HEK293-NOX4, tetracycline-induced, Amplex Red fluorescence (AID 1160). Conditions: 45 min, higher = more signal, called active from +8 up or from −8 down.
The target of assay [10] is NADPH oxidase 5 (Homo sapiens) (UniProt Q96PH1). Put plainly: NOX5-dependent H2O2 signal modulators, primary screen, NOX inhibitor project, cell-based, HEK293-NOX5, Amplex Red fluorescence (AID 1161). Conditions: HEK293-NOX5, ionomycin, 45 min, higher = more signal.
The nature of assay [11]: A549 cell viability effects, profiling panel, calcein-AM fluorescence, 48 h, basal (AID 1162). Also: test concentration not given here. The note with it: higher = more signal.
Assay [12] is described as follows: adipocyte viability effects, profiling panel, cell-based, 3T3-L1 adipocytes, calcein-AM fluorescence, 48 h, basal (AID 1163). Also: test concentration not given here. The note with it: 3T3-L1 adipocytes viability, higher = more signal.
Assay [13] in a line: HepG2 cell viability effects, profiling panel, calcein-AM fluorescence, 48 h, basal (AID 1164). Also: test concentration not given here. The note with it: higher = more signal.
Assay [14] in a line: MM1S cell viability effects, profiling panel, calcein-AM fluorescence, 48 h, basal (AID 1165).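 Also: viability of MM1S multiple myeloma cells under basal unstimulated conditions; test concentration not given here.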 The note with it: higher = more signal.
Assay [15] in a line: basal RPMI8226 viability, no added stimulus, profiling panel, cell-based, calcein-AM fluorescence, 48 h, PK04 Diversity Set (AID 1166).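 Also: cells grown under basal conditions without added stimulus; test concentration not given here.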 The note with it: RPMI8226 myeloma viability, higher = more signal.
Assay [16] can be described thus: basal HepG2 mitochondrial membrane potential changes, profiling panel, cell-based, JC-1 fluorescence, 24 h, 100 nL compound (AID 1167). Also: test concentration not given here. The note with it: higher = more signal.
A short description of assay [17]: basal 3T3-L1 adipocyte mitochondrial potential changes, profiling panel, cell-based, JC-1 fluorescence, 3T3-L1 adipocytes, 24 h, 100 nL compound (AID 1168). Also: test concentration not given here. Conditions: JC-1 mitochondrial fluorescence, higher = more signal, called active from +8 up or from −8 down.
The nature of assay [18]: basal RPMI8226 mitochondrial membrane potential changes, profiling panel, cell-based, JC-1 fluorescence, 24 h, 100 nL compound (AID 1169). Also: test concentration not given here. The note with it: RPMI8226 myeloma, JC-1 mitochondrial potential fluorescence, higher = more signal.
Assay [19] in a line: basal MM1S mitochondrial membrane potential changes, profiling panel, cell-based, JC-1 fluorescence, 24 h, 100 nL compound (AID 1170). Also: test concentration not given here. Conditions: higher = more signal.
A short description of assay [20]: A549 lung cancer cell viability effects, profiling panel, resazurin fluorescence, 24 h, PK04 Diversity Set (AID 1171). Also: test concentration not given here. The note with it: higher = more signal, called active from +8 up or from −8 down. (In general: The colour change of resazurin is a common sign of viable cells or microbes.)

Calls of active or inactive are those of the source.

NADPH oxidase 2 (Homo sapiens), sequence (P04839 whole entry, looked up): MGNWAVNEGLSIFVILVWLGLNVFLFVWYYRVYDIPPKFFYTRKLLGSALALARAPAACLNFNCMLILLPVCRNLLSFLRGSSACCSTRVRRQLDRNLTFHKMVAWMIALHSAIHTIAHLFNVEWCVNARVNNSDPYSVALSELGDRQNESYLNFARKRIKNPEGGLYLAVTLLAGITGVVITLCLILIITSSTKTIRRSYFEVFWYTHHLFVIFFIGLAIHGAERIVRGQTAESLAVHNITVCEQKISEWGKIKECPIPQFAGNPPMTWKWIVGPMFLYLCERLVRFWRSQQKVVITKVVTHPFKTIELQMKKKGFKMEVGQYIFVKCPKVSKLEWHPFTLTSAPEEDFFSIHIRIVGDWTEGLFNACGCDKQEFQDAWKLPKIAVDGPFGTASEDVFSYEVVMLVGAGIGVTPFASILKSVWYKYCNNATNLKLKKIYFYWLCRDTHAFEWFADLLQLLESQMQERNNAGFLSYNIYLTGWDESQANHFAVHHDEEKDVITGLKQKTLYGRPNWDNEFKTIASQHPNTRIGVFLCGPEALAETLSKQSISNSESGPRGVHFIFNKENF
NADPH oxidase 5 (Homo sapiens), sequence (Q96PH1 whole entry, looked up): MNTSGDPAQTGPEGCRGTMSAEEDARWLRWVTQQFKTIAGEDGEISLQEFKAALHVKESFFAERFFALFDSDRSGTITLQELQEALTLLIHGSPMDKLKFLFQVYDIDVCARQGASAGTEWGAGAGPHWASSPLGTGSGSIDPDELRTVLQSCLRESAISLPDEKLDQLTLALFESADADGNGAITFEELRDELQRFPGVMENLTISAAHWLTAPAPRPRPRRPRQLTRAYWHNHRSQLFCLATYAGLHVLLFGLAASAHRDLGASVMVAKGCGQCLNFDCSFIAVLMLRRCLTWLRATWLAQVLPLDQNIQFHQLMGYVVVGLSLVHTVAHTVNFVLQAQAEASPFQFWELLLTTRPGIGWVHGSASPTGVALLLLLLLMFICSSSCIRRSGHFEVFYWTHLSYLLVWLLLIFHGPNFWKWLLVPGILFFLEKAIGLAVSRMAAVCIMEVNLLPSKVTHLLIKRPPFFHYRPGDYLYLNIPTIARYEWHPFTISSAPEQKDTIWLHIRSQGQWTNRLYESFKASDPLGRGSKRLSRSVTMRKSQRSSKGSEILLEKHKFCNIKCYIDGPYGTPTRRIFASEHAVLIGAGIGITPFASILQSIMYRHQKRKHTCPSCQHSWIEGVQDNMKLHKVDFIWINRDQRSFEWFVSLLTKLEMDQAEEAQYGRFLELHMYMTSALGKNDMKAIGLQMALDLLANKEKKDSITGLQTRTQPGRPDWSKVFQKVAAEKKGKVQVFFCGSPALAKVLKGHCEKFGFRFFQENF
NADPH oxidase 4 (Homo sapiens), sequence (Q9NPH5 whole entry, looked up): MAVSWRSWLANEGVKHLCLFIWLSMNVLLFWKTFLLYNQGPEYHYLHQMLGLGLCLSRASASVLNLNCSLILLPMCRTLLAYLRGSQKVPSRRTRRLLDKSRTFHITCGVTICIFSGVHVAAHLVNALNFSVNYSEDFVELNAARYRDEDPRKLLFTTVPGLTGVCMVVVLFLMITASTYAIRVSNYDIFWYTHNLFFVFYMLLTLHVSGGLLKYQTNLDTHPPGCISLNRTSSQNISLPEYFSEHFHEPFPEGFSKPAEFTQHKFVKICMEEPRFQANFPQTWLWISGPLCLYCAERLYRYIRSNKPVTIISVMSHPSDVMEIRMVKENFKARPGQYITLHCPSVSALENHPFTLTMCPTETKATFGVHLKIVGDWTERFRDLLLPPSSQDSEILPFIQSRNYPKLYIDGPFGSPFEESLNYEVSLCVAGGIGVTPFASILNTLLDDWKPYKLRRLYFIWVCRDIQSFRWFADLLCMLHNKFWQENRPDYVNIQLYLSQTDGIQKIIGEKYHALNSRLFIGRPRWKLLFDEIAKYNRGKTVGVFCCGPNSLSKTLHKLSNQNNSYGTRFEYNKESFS

As to `O=C1c2ccccc2[C@](Cc2ccccc2I)(C(=O)O)[C@H](c2ccc(CO)cc2)N1Cc1ccccc1`, the z-score in assay [1] is 0.848 (inactive); in [3], 4.42 (inactive); in [4] it was -0.579 (inactive); in assay [5] it was -0.144 (inactive); in assay [6], -0.656 (inactive); in assay [7] it was 1.25. For the same molecule, the z-score is 0.516 (inactive) in [8]; 0.148 (inactive) in [9]; 1.71 in assay [10]; 1.48 in [11]; 0.431 in assay [12]; 1.04 in assay [13]. The z-score is 0.295 in [14]; -1.66 in [15]; 0.275 in assay [16]; 0.0449 (inactive) in [17]; -0.601 in assay [18]; -0.349 in assay [19]. Further, in assay [20], the z-score is -1.45 (inactive). Further, the composite z-score in [2] came out at 0.223.
Consider `COCCOC(=O)N1C(=O)[C@@]2(c3cc(C#CC4(O)CCCCCC4)ccc31)[C@H](C(=O)N1CCc3cc(OC)c(OC)cc3C1)[C@H]1C(=O)O[C@H](c3ccccc3)[C@H](c3ccccc3)N1[C@@H]2c1ccc(O)cc1`, for which the z-score in assay [1] was 1.27 (inactive); in [3], 1.31 (inactive); in [4], 0.735 (inactive); in assay [5], 1.89 (inactive); in assay [6], 0.712 (inactive); in assay [7], 0.278. Also, the z-score in assay [8] is 2.19 (inactive); in [9], 0.296 (inactive); in [10], 0.725; in [11], -0.635; in assay [12] it was 1.29; in [13] it was 0.582. Also, the z-score in assay [14] was -1.06; in assay [15], -0.964; in assay [16], -0.145; in [17], -0.093 (inactive); in assay [18], -1.06; in assay [19] it was 0.318. For the same molecule, the z-score in assay [20] is -0.311 (inactive). The molecule further displayed a composite z-score in assay [2] of 0.176.
`COc1ccc(CCNC(=O)[C@@]2(Sc3ccc(C)cc3)CC(=O)N(C(C)C)[C@@H]2c2ccc(CO)cc2)cc1`: the z-score was -0.58 (inactive) in assay [1]; 2.36 (inactive) in [3]; 0.741 (inactive) in assay [4]; 0.152 (inactive) in [5]; 0.549 (inactive) in assay [6]; -0.21 in assay [7]. Further, the z-score was -0.575 (inactive) in [8]; -1.16 (inactive) in [9]; -2.03 in [10]; 0.353 in assay [11]; 0.356 in [12]; -0.453 in assay [13]. Moreover, the z-score is -0.169 in assay [14]; 0.0991 in assay [15]; -0.41 in [16]; 0.0372 (inactive) in assay [17]; 0.043 in assay [18]; 0.277 in [19]. Also, the z-score in assay [20] is -0.107 (inactive). In assay [2], this molecule came in with a composite z-score of 0.0391.
For `O=C1C2C=CC(C(O)C(c3ccccc3)c3ccccc3)N(Nc3ccccc3)C2C(=O)N1c1ccccc1` (stereo not given), the z-score in assay [1] is -0.606 (inactive); in assay [3], 1.85 (inactive); in assay [4] it was 1.71 (inactive); in assay [5], 0.331 (inactive); in [6] it was 1.41 (inactive); in [7], -1.25. The z-score in [8] is -1.72 (inactive); in assay [9], -4.94 (inactive); in [10] it was -2.54; in [11], 0.758; in assay [12], -0.835; in assay [13] it was 1.82. The z-score was 0.032 in assay [14]; -0.213 in assay [15]; -0.335 in assay [16]; -1.64 (inactive) in assay [17]; -0.305 in assay [18]; -0.401 in assay [19]. Moreover, the z-score in assay [20] was -0.876 (inactive). This molecule gave a composite z-score in assay [2] of 0.591.
`COCCCNC(=O)[C@@H]1c2ccccc2C(=O)N(C2CCCCC2)[C@H]1c1ccc(CO)cc1`: the z-score in [1] was 0.416 (inactive); in assay [3] it was 0.794 (inactive); in assay [4], -0.0928 (inactive); in assay [5] it was 0.65 (inactive); in assay [6], -0.51 (inactive); in assay [7], 2.35. Moreover, the z-score is 0.422 (inactive) in assay [8]; -1.61 (inactive) in assay [9]; -0.915 in assay [10]; 1.83 in [11]; 1.15 in [12]; 1.05 in [13]. The z-score is 0.777 in assay [14]; -0.559 in assay [15]; 2.49 in assay [16]; -0.154 (inactive) in assay [17]; 0.107 in assay [18]; -1.17 in [19]. For the same molecule, in assay [20], the z-score is 1.19 (inactive). In assay [2], this molecule came in with a composite z-score of 0.0839.
Turning to `O=C1O[C@H](c2ccccc2)[C@H](c2ccccc2)N2[C@H]1[C@@H](C(=O)N1CCN(c3ncccn3)CC1)[C@]1(C(=O)Nc3ccccc31)[C@H]2c1ccc(O)cc1`, the z-score in assay [1] is 0.649 (inactive); in assay [3], 1.24 (inactive); in assay [4], 1.01 (inactive); in [5], -0.236 (inactive); in assay [6] it was 1.01 (inactive); in assay [7], 0.0782. Moreover, the z-score in [8] was 0.898 (inactive); in assay [9], -1.54 (inactive); in assay [10] it was 1.65; in assay [11] it was 0.947; in [12] it was 1.36; in assay [13] it was 0.406. Further, the z-score in assay [14] is -1.28; in assay [15], -4; in assay [16], -1.26; in assay [17] it was 1.04 (inactive); in [18] it was -1.06; in assay [19], 0.183. Besides, in assay [20], the z-score is 0.371 (inactive). In addition, in assay [2], the composite z-score was 0.0262.
With `C=C(CCCC)C(=O)CC[C@H](OC(=O)c1cccnc1)c1ccc(CO)o1`, the z-score in [1] is -0.348 (inactive); in assay [3], 2.21 (inactive); in [4] it was 0.101 (inactive); in assay [5], 0.217 (inactive); in assay [6] it was 0.038 (inactive); in assay [7], -0.253. In addition, the z-score in [8] was 1.25 (inactive); in [9], 0.532 (inactive); in [10], -0.454; in [11], -0.489; in [12] it was -0.175; in assay [13] it was 0.0768. Further, the z-score in [14] was 0.187; in assay [15] it was -0.0395; in assay [16], -1.48; in [17], -0.572 (inactive); in assay [18], -0.577; in [19], -0.283. Besides, the z-score in [20] is -0.0291 (inactive). The composite z-score in assay [2] worked out at 0.3.
`COCCOC(=O)N1C(=O)[C@@]2(c3cc(C#CC4(O)CCCCCC4)ccc31)[C@H](c1ccc(OCCO)cc1)N1[C@H](c3ccccc3)[C@H](c3ccccc3)OC(=O)[C@H]1[C@@H]2C(=O)N1CCCCCCC1`: the z-score in assay [1] is 0.148 (inactive); in assay [3] it was 2.18 (inactive); in [4] it was 2.02 (inactive); in assay [5] it was 0.736 (inactive); in assay [6], 1.02 (inactive); in assay [7], 0.49. Moreover, the z-score in assay [8] was 0.707 (inactive); in assay [9], -1.45 (inactive); in assay [10], 0.0377; in assay [11], -0.359; in assay [12] it was 2.14; in assay [13] it was 0.292. Moreover, the z-score in [14] is -0.834; in [15], -1.78; in assay [16], -1.1; in assay [17] it was -2.25 (inactive); in assay [18], -0.468; in [19] it was -1.08. For the same molecule, in [20], the z-score was -0.557 (inactive). In [2], this molecule showed a composite z-score of 2.52.
`COc1ccc(CCNC(=O)[C@@H]2c3ccccc3C(=O)N(CC34CC5CC(CC(C5)C3)C4)[C@H]2c2ccc(CO)cc2)cc1`: the z-score was 0.414 (inactive) in [1]; 5.38 (inactive) in assay [3]; 0.345 (inactive) in [4]; 0.68 (inactive) in assay [5]; -0.484 (inactive) in [6]; 1.15 in [7]. Further, the z-score in assay [8] was -2.37 (inactive); in [9] it was -1.91 (inactive); in [10], -5.14; in assay [11] it was 0.263; in [12], 1.63; in assay [13], 0.463. For the same molecule, the z-score in assay [14] is -1.39; in assay [15] it was -0.559; in [16], 1.47; in assay [17], -0.138 (inactive); in assay [18], -0.435; in assay [19], -0.0819. The z-score in assay [20] was 0.228 (inactive). In addition, in [2], the composite z-score is -0.0982.

The record behind these values is PubChem BioAssay.
